According to ChEMBL document CHEMBL1961873, “Compounds: GSK PKIS; Assays: Nanosyn kinase panel” (2012):

Columns and labels:
[1] = target: Protein kinase C gamma type (Homo sapiens) (UniProt P05129); settings: at 1 µM;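 note: each value is an averaged percent inhibition of the enzyme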
[2] = target: T1, Protein kinase C iota type (Homo sapiens) (UniProt P41743); settings: at 0.1 µM
T1 sequence (whole entry): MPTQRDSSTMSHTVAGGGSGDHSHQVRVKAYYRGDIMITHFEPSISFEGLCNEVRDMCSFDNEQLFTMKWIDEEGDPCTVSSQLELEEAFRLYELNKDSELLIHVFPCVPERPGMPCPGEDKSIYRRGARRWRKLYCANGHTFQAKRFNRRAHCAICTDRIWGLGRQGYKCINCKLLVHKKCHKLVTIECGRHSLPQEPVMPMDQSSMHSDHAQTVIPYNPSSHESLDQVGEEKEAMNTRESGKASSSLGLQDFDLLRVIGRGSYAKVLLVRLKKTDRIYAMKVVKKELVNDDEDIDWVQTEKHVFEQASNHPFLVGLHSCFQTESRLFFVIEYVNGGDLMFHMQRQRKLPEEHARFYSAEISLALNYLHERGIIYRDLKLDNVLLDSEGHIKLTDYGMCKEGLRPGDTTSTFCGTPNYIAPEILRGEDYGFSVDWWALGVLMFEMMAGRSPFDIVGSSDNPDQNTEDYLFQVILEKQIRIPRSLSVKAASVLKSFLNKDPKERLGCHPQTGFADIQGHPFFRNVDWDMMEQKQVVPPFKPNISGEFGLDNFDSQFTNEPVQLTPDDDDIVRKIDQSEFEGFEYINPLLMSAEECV

[3] = target: T1, Protein kinase C iota type (Homo sapiens); settings: at 1 µM
[4] = target: Protein kinase C theta type (Homo sapiens) (UniProt Q04759); settings: at 0.1 µM
Protein kinase C theta type (Homo sapiens), sequence (Q04759 whole entry, looked up): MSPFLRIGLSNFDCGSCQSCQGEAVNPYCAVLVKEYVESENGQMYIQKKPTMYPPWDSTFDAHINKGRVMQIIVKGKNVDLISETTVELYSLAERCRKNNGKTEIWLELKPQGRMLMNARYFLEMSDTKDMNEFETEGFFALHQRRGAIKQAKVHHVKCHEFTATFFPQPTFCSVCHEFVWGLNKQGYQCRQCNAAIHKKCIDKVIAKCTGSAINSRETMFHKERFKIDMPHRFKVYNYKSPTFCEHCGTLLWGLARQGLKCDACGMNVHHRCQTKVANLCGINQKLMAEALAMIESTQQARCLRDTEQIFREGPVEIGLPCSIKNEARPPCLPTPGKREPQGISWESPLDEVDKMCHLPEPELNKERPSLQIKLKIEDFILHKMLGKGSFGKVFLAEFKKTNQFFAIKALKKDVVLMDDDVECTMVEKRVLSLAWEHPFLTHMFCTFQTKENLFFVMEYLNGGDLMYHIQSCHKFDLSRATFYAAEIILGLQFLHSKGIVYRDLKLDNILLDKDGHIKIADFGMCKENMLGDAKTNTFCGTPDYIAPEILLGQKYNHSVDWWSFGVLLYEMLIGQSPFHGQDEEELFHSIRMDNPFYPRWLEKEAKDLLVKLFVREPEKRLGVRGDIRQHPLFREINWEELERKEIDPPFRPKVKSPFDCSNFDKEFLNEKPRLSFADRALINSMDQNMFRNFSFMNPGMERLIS

[5] = target: Protein kinase C theta type (Homo sapiens) (UniProt Q04759); settings: at 1 µM
[6] = target: Protein kinase C beta type (Homo sapiens) (UniProt P05771); settings: at 0.1 µM
Protein kinase C beta type (Homo sapiens), sequence (P05771 2-671 limits assumed): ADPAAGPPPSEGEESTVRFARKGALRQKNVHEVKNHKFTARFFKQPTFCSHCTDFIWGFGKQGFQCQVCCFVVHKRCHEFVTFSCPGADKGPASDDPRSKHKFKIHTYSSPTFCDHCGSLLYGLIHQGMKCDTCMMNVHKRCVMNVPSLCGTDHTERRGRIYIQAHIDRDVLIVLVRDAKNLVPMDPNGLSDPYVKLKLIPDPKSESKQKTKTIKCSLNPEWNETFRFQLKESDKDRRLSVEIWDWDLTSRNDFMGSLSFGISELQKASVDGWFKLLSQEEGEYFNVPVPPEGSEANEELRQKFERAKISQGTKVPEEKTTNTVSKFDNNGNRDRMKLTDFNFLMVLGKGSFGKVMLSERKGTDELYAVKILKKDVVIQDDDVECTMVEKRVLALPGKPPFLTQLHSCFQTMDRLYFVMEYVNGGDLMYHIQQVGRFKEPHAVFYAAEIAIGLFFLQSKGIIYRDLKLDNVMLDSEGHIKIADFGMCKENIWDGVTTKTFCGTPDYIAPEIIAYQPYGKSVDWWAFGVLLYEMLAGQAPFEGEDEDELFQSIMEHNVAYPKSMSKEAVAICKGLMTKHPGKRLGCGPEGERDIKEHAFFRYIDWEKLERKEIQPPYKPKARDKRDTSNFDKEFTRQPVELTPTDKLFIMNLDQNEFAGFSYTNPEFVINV

[7] = target: Protein kinase C beta type (Homo sapiens) (UniProt P05771); settings: at 1 µM
[8] = target: T2, Serine/threonine-protein kinase D1 (Homo sapiens) (UniProt Q15139); settings: at 0.1 µM
T2 sequence (whole entry): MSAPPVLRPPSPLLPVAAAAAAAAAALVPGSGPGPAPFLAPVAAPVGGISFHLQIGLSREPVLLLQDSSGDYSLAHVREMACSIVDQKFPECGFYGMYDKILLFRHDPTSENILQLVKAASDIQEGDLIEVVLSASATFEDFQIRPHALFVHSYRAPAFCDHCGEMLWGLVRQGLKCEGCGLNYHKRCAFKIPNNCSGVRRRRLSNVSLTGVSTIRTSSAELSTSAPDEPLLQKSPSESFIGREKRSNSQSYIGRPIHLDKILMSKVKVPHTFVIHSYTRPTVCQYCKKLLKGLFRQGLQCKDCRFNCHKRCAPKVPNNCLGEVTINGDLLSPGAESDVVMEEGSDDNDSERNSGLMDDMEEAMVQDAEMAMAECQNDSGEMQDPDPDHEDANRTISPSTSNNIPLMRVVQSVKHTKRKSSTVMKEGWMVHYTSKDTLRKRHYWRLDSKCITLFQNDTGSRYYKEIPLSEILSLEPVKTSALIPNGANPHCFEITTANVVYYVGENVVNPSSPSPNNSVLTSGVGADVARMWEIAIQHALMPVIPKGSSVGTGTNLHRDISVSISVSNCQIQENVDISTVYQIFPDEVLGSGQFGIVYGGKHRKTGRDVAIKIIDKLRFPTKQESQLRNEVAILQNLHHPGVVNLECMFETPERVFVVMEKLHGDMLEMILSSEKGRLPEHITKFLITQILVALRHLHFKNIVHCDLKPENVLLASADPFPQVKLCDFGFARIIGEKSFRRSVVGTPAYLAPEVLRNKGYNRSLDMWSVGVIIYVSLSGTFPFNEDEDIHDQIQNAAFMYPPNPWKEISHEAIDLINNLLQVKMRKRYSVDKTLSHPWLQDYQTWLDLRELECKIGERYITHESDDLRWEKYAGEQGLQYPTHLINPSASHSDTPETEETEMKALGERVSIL

[9] = target: T2, Serine/threonine-protein kinase D1 (Homo sapiens); settings: at 1 µM
[10] = target: T3, Serine/threonine-protein kinase D2 (Homo sapiens) (UniProt Q9BZL6); settings: at 0.1 µM
T3 sequence (whole entry): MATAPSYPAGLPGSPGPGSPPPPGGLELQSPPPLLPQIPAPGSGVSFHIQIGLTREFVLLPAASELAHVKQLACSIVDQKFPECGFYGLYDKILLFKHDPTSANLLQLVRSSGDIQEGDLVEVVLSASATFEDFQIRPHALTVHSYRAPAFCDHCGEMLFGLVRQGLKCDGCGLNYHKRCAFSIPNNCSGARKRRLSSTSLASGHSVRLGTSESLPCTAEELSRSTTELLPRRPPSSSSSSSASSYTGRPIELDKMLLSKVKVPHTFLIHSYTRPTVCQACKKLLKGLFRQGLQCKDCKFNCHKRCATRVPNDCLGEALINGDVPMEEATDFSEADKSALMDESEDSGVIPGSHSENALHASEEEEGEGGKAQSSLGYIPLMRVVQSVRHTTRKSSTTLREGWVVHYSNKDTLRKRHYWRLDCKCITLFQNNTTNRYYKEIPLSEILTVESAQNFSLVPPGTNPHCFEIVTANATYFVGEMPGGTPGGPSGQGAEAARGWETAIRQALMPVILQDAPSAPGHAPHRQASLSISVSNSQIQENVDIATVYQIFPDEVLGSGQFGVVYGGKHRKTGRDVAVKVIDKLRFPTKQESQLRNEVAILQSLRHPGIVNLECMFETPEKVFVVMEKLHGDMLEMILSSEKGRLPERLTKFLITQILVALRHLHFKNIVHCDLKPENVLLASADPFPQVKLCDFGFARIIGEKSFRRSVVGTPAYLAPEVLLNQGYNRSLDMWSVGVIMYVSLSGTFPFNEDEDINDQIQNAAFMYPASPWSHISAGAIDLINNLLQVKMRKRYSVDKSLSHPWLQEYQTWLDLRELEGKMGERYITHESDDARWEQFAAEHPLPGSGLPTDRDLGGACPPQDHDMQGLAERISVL

[11] = target: T3, Serine/threonine-protein kinase D2 (Homo sapiens); settings: at 1 µM
[12] = target: T4, Serine/threonine-protein kinase D3 (Homo sapiens) (UniProt O94806); settings: at 0.1 µM
T4 sequence (whole entry): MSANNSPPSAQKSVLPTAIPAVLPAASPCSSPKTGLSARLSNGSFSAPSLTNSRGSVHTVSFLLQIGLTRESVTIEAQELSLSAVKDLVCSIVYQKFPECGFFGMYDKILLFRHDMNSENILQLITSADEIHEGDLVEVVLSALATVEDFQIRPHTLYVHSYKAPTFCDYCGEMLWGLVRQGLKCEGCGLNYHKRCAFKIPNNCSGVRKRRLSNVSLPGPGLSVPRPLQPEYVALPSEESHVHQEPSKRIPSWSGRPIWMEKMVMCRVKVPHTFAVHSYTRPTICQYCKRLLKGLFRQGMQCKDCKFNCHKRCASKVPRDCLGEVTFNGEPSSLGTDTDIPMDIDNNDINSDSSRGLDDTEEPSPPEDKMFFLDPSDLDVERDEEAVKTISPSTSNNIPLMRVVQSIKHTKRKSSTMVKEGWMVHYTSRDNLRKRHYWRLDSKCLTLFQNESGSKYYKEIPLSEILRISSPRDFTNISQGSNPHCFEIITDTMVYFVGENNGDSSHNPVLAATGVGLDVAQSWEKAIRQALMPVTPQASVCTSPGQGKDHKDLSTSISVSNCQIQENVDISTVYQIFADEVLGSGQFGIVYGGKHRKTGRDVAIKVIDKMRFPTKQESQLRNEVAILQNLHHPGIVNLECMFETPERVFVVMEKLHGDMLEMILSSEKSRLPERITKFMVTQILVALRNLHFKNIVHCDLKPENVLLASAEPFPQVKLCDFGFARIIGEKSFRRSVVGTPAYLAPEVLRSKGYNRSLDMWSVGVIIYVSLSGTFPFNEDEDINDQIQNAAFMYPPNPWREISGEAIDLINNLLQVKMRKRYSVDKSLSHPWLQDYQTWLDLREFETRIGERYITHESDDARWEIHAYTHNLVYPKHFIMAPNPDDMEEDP

[13] = target: T4, Serine/threonine-protein kinase D3 (Homo sapiens); settings: at 1 µM
[14] = target: T5, cGMP-dependent protein kinase 1 (Homo sapiens) (UniProt Q13976); settings: at 0.1 µM
T5 sequence (whole entry): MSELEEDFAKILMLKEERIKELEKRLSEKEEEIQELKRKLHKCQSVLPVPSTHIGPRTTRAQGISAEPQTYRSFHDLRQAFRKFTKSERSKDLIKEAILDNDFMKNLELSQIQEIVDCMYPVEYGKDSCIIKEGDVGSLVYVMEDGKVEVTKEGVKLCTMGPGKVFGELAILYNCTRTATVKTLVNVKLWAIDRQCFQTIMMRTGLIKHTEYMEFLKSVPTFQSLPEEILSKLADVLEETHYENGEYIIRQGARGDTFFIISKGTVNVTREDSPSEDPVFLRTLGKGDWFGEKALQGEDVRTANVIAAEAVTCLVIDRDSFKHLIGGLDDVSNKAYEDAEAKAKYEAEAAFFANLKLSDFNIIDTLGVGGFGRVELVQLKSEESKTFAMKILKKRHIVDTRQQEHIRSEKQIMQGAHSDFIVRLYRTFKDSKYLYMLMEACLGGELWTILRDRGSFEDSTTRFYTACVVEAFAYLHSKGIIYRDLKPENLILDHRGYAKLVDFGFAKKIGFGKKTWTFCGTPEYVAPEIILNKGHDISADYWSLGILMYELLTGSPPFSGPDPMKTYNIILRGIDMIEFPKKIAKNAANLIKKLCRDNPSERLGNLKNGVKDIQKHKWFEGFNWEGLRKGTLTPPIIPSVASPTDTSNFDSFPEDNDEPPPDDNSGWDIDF

[15] = target: T5, cGMP-dependent protein kinase 1 (Homo sapiens); settings: at 1 µM
[16] = target: T6, cGMP-dependent protein kinase 2 (Homo sapiens) (UniProt Q13237); settings: at 0.1 µM
T6 sequence (whole entry): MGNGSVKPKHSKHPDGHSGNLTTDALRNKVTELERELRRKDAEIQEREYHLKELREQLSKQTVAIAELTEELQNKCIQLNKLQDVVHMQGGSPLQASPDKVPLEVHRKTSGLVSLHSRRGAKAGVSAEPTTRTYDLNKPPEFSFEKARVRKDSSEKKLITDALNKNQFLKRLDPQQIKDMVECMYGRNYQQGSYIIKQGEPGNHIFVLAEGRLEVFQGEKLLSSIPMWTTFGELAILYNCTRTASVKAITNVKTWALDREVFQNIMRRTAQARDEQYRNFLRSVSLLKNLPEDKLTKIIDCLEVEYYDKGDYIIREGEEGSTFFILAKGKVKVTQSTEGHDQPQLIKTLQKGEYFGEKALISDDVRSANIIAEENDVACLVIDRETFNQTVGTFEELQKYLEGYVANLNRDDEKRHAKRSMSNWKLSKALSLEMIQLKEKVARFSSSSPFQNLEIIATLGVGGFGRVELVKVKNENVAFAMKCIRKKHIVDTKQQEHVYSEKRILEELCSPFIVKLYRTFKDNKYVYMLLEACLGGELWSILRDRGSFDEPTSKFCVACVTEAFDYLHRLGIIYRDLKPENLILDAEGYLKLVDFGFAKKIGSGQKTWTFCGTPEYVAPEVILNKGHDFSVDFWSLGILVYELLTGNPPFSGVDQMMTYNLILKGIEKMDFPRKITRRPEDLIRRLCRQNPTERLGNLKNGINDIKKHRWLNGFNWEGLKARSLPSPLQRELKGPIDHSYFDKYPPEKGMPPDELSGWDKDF

[17] = target: T6, cGMP-dependent protein kinase 2 (Homo sapiens); settings: at 1 µM
[18] = target: T7, cAMP-dependent protein kinase catalytic subunit PRKX (Homo sapiens) (UniProt P51817); settings: at 0.1 µM
T7 sequence (whole entry): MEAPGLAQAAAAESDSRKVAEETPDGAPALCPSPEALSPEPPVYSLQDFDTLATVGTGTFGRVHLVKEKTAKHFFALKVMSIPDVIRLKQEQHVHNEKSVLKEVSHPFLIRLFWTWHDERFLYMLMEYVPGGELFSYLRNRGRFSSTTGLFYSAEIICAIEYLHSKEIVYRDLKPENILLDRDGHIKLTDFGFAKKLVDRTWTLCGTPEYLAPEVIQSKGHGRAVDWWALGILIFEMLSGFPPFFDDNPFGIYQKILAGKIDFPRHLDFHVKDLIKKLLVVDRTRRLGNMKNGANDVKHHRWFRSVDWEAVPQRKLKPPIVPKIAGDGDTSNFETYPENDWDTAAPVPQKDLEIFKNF

[19] = target: T7, cAMP-dependent protein kinase catalytic subunit PRKX (Homo sapiens); settings: at 1 µM
[20] = target: Rho-associated protein kinase 1 (Homo sapiens) (UniProt Q13464); settings: at 0.1 µM;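 note: values are mean percent inhibition of ROCK1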
Rho-associated protein kinase 1 (Homo sapiens), sequence (Q13464 2-1354 limits assumed): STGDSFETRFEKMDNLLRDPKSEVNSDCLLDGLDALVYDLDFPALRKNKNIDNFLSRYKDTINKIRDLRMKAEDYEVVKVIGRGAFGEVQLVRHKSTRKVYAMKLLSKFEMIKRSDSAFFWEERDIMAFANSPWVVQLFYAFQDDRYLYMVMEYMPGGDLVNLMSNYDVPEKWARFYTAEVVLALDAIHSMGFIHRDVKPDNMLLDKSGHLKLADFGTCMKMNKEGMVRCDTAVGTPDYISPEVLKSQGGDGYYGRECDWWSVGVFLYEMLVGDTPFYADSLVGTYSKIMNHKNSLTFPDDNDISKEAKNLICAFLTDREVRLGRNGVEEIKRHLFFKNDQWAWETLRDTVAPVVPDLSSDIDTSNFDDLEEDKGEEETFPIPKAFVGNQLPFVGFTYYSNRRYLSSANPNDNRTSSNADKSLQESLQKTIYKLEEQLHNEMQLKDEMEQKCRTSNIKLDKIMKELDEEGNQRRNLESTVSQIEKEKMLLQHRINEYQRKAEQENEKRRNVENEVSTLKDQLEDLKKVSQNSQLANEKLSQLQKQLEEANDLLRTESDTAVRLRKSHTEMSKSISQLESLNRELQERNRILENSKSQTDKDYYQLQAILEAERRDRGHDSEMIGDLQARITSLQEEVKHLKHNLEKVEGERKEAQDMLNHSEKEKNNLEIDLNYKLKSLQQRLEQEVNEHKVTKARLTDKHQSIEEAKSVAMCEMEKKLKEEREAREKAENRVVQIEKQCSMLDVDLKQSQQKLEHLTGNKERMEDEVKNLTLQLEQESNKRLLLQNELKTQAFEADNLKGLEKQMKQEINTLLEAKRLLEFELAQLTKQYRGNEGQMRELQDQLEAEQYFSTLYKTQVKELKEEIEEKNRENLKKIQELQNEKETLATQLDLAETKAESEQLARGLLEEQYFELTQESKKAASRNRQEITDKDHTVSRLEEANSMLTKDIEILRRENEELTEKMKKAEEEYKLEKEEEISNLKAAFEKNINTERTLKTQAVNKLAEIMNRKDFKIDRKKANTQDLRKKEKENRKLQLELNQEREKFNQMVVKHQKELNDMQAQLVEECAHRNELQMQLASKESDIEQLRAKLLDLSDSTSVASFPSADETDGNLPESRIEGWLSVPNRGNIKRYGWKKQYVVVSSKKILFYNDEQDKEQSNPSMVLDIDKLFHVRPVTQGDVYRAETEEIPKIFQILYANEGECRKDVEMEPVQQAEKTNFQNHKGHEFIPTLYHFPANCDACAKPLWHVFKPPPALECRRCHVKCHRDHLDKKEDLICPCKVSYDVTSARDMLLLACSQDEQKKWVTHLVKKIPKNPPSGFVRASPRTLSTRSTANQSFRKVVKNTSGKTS

Structure (SMILES)	inhibition [1] [%]	inhibition [2] [%]	inhibition [3] [%]	inhibition [4] [%]	inhibition [5] [%]	inhibition [6] [%]	inhibition [7] [%]	inhibition [8] [%]	inhibition [9] [%]	inhibition [10] [%]	inhibition [11] [%]	inhibition [12] [%]	inhibition [13] [%]	inhibition [14] [%]	inhibition [15] [%]	inhibition [16] [%]	inhibition [17] [%]	inhibition [18] [%]	inhibition [19] [%]	inhibition [20] [%]
NS(=O)(=O)c1ccc(NC=C2C(=O)Nc3ccc4ncsc4c32)cc1	9.7	2.56	5.28	3.44	11.8	2.28	6.13	28.5	78.4	21.3	79	19.4	76.3	6.31	28.6	18.4	61.7	2.2	12.2	15.5
CS(=O)(=O)Nc1cccc(-c2ccc3c(NC(=O)C4CC4)n[nH]c3c2)c1	1.59	0.49	0.91	-0.5	-0.76	-0.25	0.61	0.96	2.34	2.1	3.59	1.24	2.48	-0.41	1.73	1.34	2.16	0.39	-0.61	0.24
Cc1ccc(NC(=O)CC2CC2)cc1-c1ccc(C(=O)NCC2CC2)cc1	6.55	0.93	-0.03	2.09	2.23	1	2.35	2.3	3.9	2.89	3.78	3.15	3.66	2.45	1.88	1.38	2.64	1.92	2.19	1
NC(=O)c1sc(-n2cnc3ccccc32)cc1OCc1ccccc1Br	3.85	1.56	-0.46	1.86	2.63	1.02	2.96	5.36	9.59	7.73	6.86	5.8	8.54	3.41	5.69	3.61	5.73	3.19	5.64	2.06
Nc1nccc(C#Cc2cncnc2Nc2ccc(OCc3cccc(F)c3)c(Cl)c2)n1	4.21	1.86	3.2	2.44	1.22	0.73	1.49	3.68	6.75	4.56	5.62	5.15	5.74	2.37	5.43	1.99	7.43	0.49	-0.22	0.91
O=C1Nc2ccc(-c3cccnc3)cc2C1=Cc1cc(Br)c(O)c(Br)c1	6.29	1.6	3.35	1.77	2.57	0.86	1.44	2.94	4.25	3.88	4.38	4.62	5.23	4.28	11	2.46	4.63	1.55	-0.22	1.68
